# In paper PMC4242493, “Sequence specificity incompletely defines the genome-wide occupancy of Myc”:
# Over roughly 33,000 sequences, “normalized occupancy” has its median near 0.075; the highest 2% begin near 0.095. For the sample, the highest values were picked, then their nearest neighbours and some sequences at random.
# Biological target: MaxL homodimer (Homo sapiens, UniProt P61244 1-160)
# Assay: universal protein-binding microarray (PBM); PBS-based mixture, 10 nM His-tagged protein dimer, 2% milk, 200 ng/uL BSA, 50 ng/uL salmon testes DNA, 0.02% TX-100; detection with Alexa 488 anti-His antibody;; high values mean tight binding
# Settings: protein: recombinant; tags: C-terminal His-tag (pET21a); chain copies: 2; dsDNA, one strand shown
# Method in brief: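 Arrays of the 'all 10-mer' universal design (Agilent 4 x 44 K) were exposed to 10 nM His-tagged protein dimer, stained with 10 ng/μL fluorophore-conjugated anti-His antibody and read on a GenePix 4400A to give a fluorescence intensity for each 8-mer. Binding occupancy is each intensity divided by the highest-ranked intensity.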
# Sequence of MaxL homodimer (P61244 whole entry): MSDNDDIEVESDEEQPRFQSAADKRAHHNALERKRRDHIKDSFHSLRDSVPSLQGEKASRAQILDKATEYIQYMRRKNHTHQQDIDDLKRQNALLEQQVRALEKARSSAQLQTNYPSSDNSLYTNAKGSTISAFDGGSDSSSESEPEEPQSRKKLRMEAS
row,Sequence,binding signal [normalized occupancy]
1,AATGCAGA,0.0752
2,CTCCCGCC,0.0726
3,CCACCATC,0.0768
4,ACCTAAAT,0.073
5,TCGCACGA,0.0806
6,AGCATGAC,0.0962
7,CTGTTATC,0.078
8,GGCTATCA,0.0738
9,GTTTCTTA,0.0733
10,AGGTTCTA,0.0755
11,CCACGTGG,0.971
12,TCAAATAA,0.0786
13,AGGTGGGG,0.0822
14,CAAGTGTG,0.086
15,AGTACAGG,0.0787
16,GGGCGTTA,0.0774
17,AACGAGTG,0.0753
18,GCGTACAA,0.0756
19,CAATTCTA,0.0752
20,CATTTGTA,0.0834
21,GCACGTTA,0.104
22,GGTGTTCA,0.0754
23,GGCATGAA,0.081
24,AACGCTGT,0.0729
25,AAGGTGTA,0.0773

row,Sequence,binding signal [normalized occupancy]
1,CACAGTCA,0.0797
2,AATCTAAC,0.0749
3,ATCTAGTG,0.078
4,GGTTTGTA,0.0749
5,AATCACTA,0.0729
6,ATCCACAA,0.077
7,CCCACGCC,0.099
8,GTCGTGCA,0.0855
9,TAAGAGTA,0.0797
10,CGCACTGA,0.0735
11,ACCGTGTG,0.0873
12,AATGCTGG,0.0789
13,AGAGATAA,0.0771
14,ATTCCGAC,0.0732
15,AGATGCAC,0.0867
16,CAAATGTG,0.0879
17,ACGTGGAG,0.0976
18,CATGCTGC,0.122
19,CGGGGGCA,0.0747
20,AAGGCATG,0.0988
21,AAACGTGA,0.099
22,CCACCACG,0.0914
23,ACCTCGTG,0.156
24,AGCACACG,0.0942
25,ATCGTCGA,0.0747

row,Sequence,binding signal [normalized occupancy]
1,ACAGGTCA,0.0797
2,CATGTGAG,0.128
3,ATGATGGC,0.0855
4,CACGCGAG,0.111
5,GAGTGCAC,0.082
6,GCACGAGA,0.098
7,CAACCTAA,0.0744
8,GATCACGC,0.0977
9,AAGACATG,0.0912
10,ACGTGCCA,0.115
11,CAGTACTA,0.0775
12,CATGTTTC,0.0831
13,GATATTCC,0.0765
14,ACATGACC,0.0952
15,CATCGTGC,0.0886
16,GACATGCC,0.0968
17,AATCGGGA,0.0782
18,GCGTGCAA,0.0963
19,ATACATGC,0.104
20,AGGCGTGG,0.098
21,GAAGGTGC,0.0733
22,CAAACCTC,0.0765
23,TCTTATCA,0.0736
24,CACATCTG,0.0871
25,GTATATCA,0.0787

row,Sequence,binding signal [normalized occupancy]
1,AAAATAGG,0.076
2,CCATATCG,0.083
3,CCCACGAG,0.0996
4,CACTTTTA,0.0728
5,AGTCACGG,0.0774
6,CCACGCCG,0.0985
7,CAAATGCA,0.0784
8,GGTAACGA,0.0778
9,GACGTGCA,0.0797
10,GGCGTGTA,0.0895
11,CATGTGTC,0.125
12,GACGTTGA,0.0764
13,AAGTGTTC,0.0784
14,CTACATGC,0.089
15,CGCATAGC,0.0734
16,TGGGTCAA,0.0772
17,AACATATG,0.1
18,CATTGACG,0.0792
19,ACTAGTCA,0.0755
20,AAAAATGG,0.078
21,AGCCTCTC,0.0729
22,CCATGCAA,0.0895
23,ACGGCGTA,0.0728
24,AGATGACT,0.0724
25,CATGCACA,0.0961

row,Sequence,binding signal [normalized occupancy]
1,GCACGTAC,0.0883
2,CCCATGCA,0.0973
3,TCTAGCCA,0.0723
4,ATTCAGTA,0.0734
5,CCATGGCC,0.0766
6,ACCACCTC,0.0834
7,ATGTGGCG,0.0879
8,CGGTAGCA,0.0827
9,ATGCGGAG,0.0844
10,AAGTGGCT,0.072
11,GTATGCGA,0.0727
12,GCATGCGA,0.119
13,CTGTGCAA,0.0754
14,TATGCTAA,0.0798
15,ACGGTAGA,0.0739
16,AGCATTCC,0.0752
17,CACGCGTC,0.119
18,CCAACCCA,0.0759
19,TACACGTA,0.083
20,ATGTCACA,0.0852
21,CATGCGAC,0.109
22,CGATGCTC,0.0773
23,GCGTGCAC,0.109
24,GACGCGTC,0.0757
25,ATCGCAAT,0.0728

row,Sequence,binding signal [normalized occupancy]
1,CTACGCCA,0.0777
2,CGTAACGC,0.0778
3,AATTTGGG,0.0765
4,ATGCTCCA,0.0829
5,ACACATAT,0.0874
6,AGCATACT,0.0804
7,AGGCTCAT,0.0751
8,ACTTTGTC,0.0738
9,CCTGGCTC,0.0726
10,CAGCATGA,0.106
11,AAACCATA,0.0792
12,ACGCCACT,0.0784
13,CACATGGG,0.166
14,ATGCACGG,0.0875
15,CCATTCAA,0.0785
16,TAGGACTA,0.0732
17,ACATGAAC,0.0866
18,AACCCCCC,0.0825
19,GCTCCTAA,0.0767
20,CTGCAGCA,0.0755
21,ACGGCATC,0.0761
22,CGTTGCCA,0.0801
23,GAGGCCCC,0.0733
24,AAATGTGC,0.0962
25,CATGTATA,0.089

row,Sequence,binding signal [normalized occupancy]
1,CATGCGCG,0.11
2,GCATTCTA,0.0844
3,AGAGTTAA,0.0737
4,CGTATGCC,0.0784
5,GATCATCC,0.0784
6,CTACGCGC,0.0727
7,GACACTTA,0.0771
8,ACTCATGG,0.0945
9,AACCATGT,0.0862
10,TGAGATAA,0.0797
11,AGGCGTTA,0.0751
12,GTATGCAC,0.0856
13,ATGGCTCA,0.0798
14,ATGTGAAG,0.0891
15,AGCATATG,0.103
16,CCGAGAGA,0.0728
17,CCATGCCC,0.0935
18,CATATGAA,0.088
19,CGTGTGCC,0.0918
20,AAGTGTGC,0.0869
21,ATAGCGTG,0.104
22,CAAGCATG,0.105
